Rows were chosen to be rich in hits. Some 19% of all compounds tested hit in one or more screens of this group.
TDP1 cell CPT = DT40-hTDP1 cell growth loss with CPT | 420,000 tested, 12% active | chicken DT40 Tdp1-/-;hTDP1 cells + 20 nM CPT, ATP luminescence, 48 h | Potency, µM (top dose mostly 46.2 µM), hits mostly inhibitors | AID 686979; further: nearly all actives have a fitted effect of over 55% in size
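Chicken DT40 Tdp1-/- cells stably complemented with human TDP1 were seeded at 400 cells/well in medium containing 20 nM camptothecin, exposed to pin-transferred compounds, and grown at 37 °C for at least 48 hr. Viability was read as ATP luminescence.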
TDP1 cell noCPT = qHTS for Inhibitors of human tyrosyl-DNA phosphodiesterase 1 (TDP1): qHTS in cells in absence of CPT; 420,000 tested, 15% active; DT40 Tdp1-/- hTDP1 cells, no CPT, ATP luminescence, 48 h; Potency, µM (titrated, usually from 46.2 µM), usual class: inhibitors; further: nearly all actives have a fitted effect of over 55% in size
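Camptothecin absent (DMSO only). Human TDP1-complemented DT40 knockout cells, 400 cells/well, 37 °C for minimum 48 hr; ATP measured via CellTiter-Glo, 30 min dark incubation, luminescence.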
IL1B secr inh = inhibitors of inflammasome signaling (IL-1 beta secretion); activity change, % at 57.5 µM; AID 743279; THP-1 LPS/ATP IL-1B secretion, AlphaLISA, 16 h; hits give low values; 360,000 tested, 4.7% active; in the data active means activity change below about -50%; inconclusive means mostly about -30% to -49%
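Secreted IL-1B measured by AlphaLISA bead assay after 16 h compound exposure of THP-1 cells; compounds (final up to 57.5 uM) added 1 h before LPS (250 ng/mL) and ATP (1.25 mM) stimulation; lower signal means less secretion.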
HT1080NT lethal = kills 2HG-producing HT-1080-NT fibrosarcoma cells. 360,000 tested, 1.6% active. Potency, µM (series often up to 46.1 µM), hits mostly cytotoxic. HT-1080-NT fibrosarcoma viability, CellTiter-Glo ATP luminescence, 48 h. AID 686970;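 further: NT is the 2HG producing partner of a matched IDH1 knockdown line; nearly all actives have a fitted effect of over 55% in size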
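Viability of the 2HG-overproducing fibrosarcoma line after 48 hours of compound exposure at 37 degrees C was determined by luminescence with CellTiter-Glo, and concentration-effect curves were then fitted and categorized.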
HT1080 IDH1KD tx = kills HT-1080 cells with IDH1 knockdown | AID 686971 | HT-1080 IDH1 knockdown viability, ATP luminescence, 48 h | 360,000 tested, 2% active | Potency, µM (top dose mostly 46.1 µM), most hits filed as cytotoxic
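CellTiter-Glo luminescence after 48 h compound exposure at 37 degrees C of IDH1-knockdown HT-1080 cells in 5% FBS RPMI. %Activity scaled between DMSO wells and cell-free media wells, with curves fitted and assigned curve classes.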
Large screens that a line does not name were inactive. Unless noted, the call rests on the fitted dose curve; in most records, active means well fitted curve in the direction sought with a large enough effect; inconclusive means small, poorly fitted or top-dose-only effect, or another doubt; inactive means no such curve, though single readings can be large; an effect the other way counts as inactive or inconclusive.

Brc1ccc(C2Nc3cccc4cccc(c34)N2)s1	TDP1 cell CPT 21µM, TDP1 cell noCPT inconclusive
CC1CN(C(=O)CCc2ccccc2)C(C)CN1C(=O)CCc1ccccc1 (stereo not drawn)	TDP1 cell CPT inconclusive, TDP1 cell noCPT 23µM
c1ccc(OCCNc2nc(NCC3CC3)nc3cc(-c4ccccc4)sc23)cc1	TDP1 cell CPT 5.8µM, TDP1 cell noCPT 5.8µM, IL1B secr inh -106.2, HT1080NT lethal 14.6µM, HT1080 IDH1KD tx inconclusive
O=C(O)c1ccccc1-c1ccccc1C(=O)Nc1ccc(-c2nc3cc(Cl)ccc3o2)cc1	TDP1 cell noCPT inconclusive
CCCn1c2ccccc2c2nnc(SC(CC)C(=O)Nc3sc4c(c3C#N)CCCC4)nc21 (stereo not drawn)	TDP1 cell CPT inconclusive, TDP1 cell noCPT inconclusive
Cc1c(NC(=O)C(C)OC(=O)/C=C/c2ccc3c(c2)OCO3)c(=O)n(-c2ccccc2)n1C (stereo not drawn)	none
CC(=O)c1ccc(NC(=O)/C=C/c2ccc(C)cc2)cc1	IL1B secr inh inconclusive
O=C(NC1CCCC1)C(c1ccsc1)N(Cc1ccccc1)C(=O)Cc1cccs1 (stereo not drawn)	TDP1 cell CPT 18.4µM, TDP1 cell noCPT 13µM
Cc1ccc2occ(/C=C/C(=O)c3ccccc3O)c(=O)c2c1	TDP1 cell CPT 18µM, TDP1 cell noCPT inconclusive
C=C1C=C(C(F)F)n2ncc(C(=O)NCc3ccc(OC)cc3)c2N1	TDP1 cell CPT 11.2µM, TDP1 cell noCPT inconclusive (no result: IL1B secr inh, HT1080NT lethal, HT1080 IDH1KD tx)
COc1cc(OC)c(NC(=O)C2=C(C)C(=O)OC23CCN(C(C)=O)CC3)cc1Cl	none (no result: IL1B secr inh, HT1080NT lethal, HT1080 IDH1KD tx)
Cc1ccc(NC(=O)COc2ccc(-n3cnnn3)cc2)cc1C	none
CN(CC(=O)Nc1ccc(Cl)cc1)CC(=O)Nc1cc(Cl)ccc1C#N	TDP1 cell CPT inconclusive, TDP1 cell noCPT 23µM, IL1B secr inh -84, HT1080NT lethal inconclusive
COc1cc(CNC(=O)c2sc3ncccc3c2-n2cccc2)cc(OC)c1OC	TDP1 cell CPT 18.4µM, TDP1 cell noCPT 10.3µM (no result: IL1B secr inh, HT1080NT lethal, HT1080 IDH1KD tx)
CCCc1nnc(NC(=O)CSc2nc3ccccc3[nH]2)s1	TDP1 cell CPT inconclusive, TDP1 cell noCPT inconclusive, IL1B secr inh -109
CCOc1ccccc1N1CCN(Cc2cccc(OC)c2O)CC1	TDP1 cell CPT inconclusive, TDP1 cell noCPT inconclusive
Cc1cc(=O)n2nc(N3CCCC(C(=O)NCCCN4C(C)CCCC4C)C3)sc2n1 (stereo not drawn)	none
C=CCNc1nc2cc(-c3ccc(C(=O)N4CCOCC4)cc3)sc2c(=O)n1C	TDP1 cell CPT 16µM, TDP1 cell noCPT inconclusive, HT1080NT lethal inconclusive, HT1080 IDH1KD tx inconclusive
FC(F)(F)c1cccc(-c2nn[nH]n2)c1	none
O=C(Cn1cccn1)N1CCOc2c(cc(-c3ncc(C(F)(F)F)cc3Cl)cc2OCC2CCCO2)C1 (stereo not drawn)	none (no result: IL1B secr inh, HT1080NT lethal, HT1080 IDH1KD tx)
COc1cccc(CNc2nc3cc(-c4ccc(C(=O)N5CCN(C)CC5)cc4)sc3c(=O)n2C)c1	TDP1 cell CPT 21µM, TDP1 cell noCPT inconclusive, HT1080NT lethal 23µM, HT1080 IDH1KD tx 15µM
COc1cccc(CNC(=O)c2sc3nc(C)cc(C)c3c2-n2cccc2)c1OC	TDP1 cell CPT 23.1µM, TDP1 cell noCPT inconclusive (no result: IL1B secr inh, HT1080NT lethal, HT1080 IDH1KD tx)
CCOc1ccc(C2=NNC(c3cccnc3)=Nc3ccc(OC)cc32)cc1	none
Cc1ccc(NC(=O)CC(C)S(=O)(=O)c2ccc3c(c2)NC(=O)CO3)cc1Cl (stereo not drawn)	TDP1 cell noCPT 21µM (no result: IL1B secr inh, HT1080NT lethal, HT1080 IDH1KD tx)
COc1ccccc1NC(=O)Cn1c(C)cc(C)c(C#N)c1=O	none (no result: IL1B secr inh, HT1080NT lethal, HT1080 IDH1KD tx)

Assay outcomes: PubChem, National Center for Advancing Translational Sciences (NCATS)
